Most compounds without a hit are left out; they make up all but 21% or so of the library.
D3 ag: agonists of human D3 dopamine receptor; D3R DiscoveRx beta-arrestin cells, luminescence, 90 min; 0.58% of 410,000 active; P35462; max activation, %; in the data active = max activation above about 30%; note: 0% is about no effect
Target sequence (P35462 whole entry, looked up): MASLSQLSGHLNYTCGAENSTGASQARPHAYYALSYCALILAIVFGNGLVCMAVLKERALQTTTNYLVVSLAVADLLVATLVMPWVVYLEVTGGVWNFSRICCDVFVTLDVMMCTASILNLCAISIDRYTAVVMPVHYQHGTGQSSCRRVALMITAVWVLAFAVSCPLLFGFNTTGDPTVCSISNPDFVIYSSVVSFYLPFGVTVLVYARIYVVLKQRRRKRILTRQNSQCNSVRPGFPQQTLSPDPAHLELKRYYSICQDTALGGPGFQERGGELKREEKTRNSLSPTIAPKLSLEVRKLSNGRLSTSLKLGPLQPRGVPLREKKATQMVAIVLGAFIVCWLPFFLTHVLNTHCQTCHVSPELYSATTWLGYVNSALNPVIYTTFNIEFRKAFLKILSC
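Agonist-mode cell screen: cells plated at 1500/well and incubated overnight at 37 °C, then exposed to library compounds for 90 min at 37 °C. Detection reagent was added for 30–60 min at room temperature, and luminescence was read.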
DT40 TDP1 no CPT: qHTS for Inhibitors of human tyrosyl-DNA phosphodiesterase 1 (TDP1): qHTS in cells in absence of CPT. DT40 Tdp1-/- hTDP1 cells, no CPT, ATP luminescence, 48 h. AID 686978, 2013. 15% of 420,000 active. Potency, µM (highest dose often 46.2 µM), for the others: at the highest dose activity change, negative = growth inhibition, most hits filed as inhibitors; note: potency is the fitted concentration of half-maximal effect; % is set by controls: 0 for no effect and ±100 for the full control effect; nearly all actives have a fitted effect of over 55% in size
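Growth kinetics read by CellTiter-Glo luminescence after ≥48 hr at 37 °C. Cells: DT40 Tdp1-/- stably carrying human TDP1, 400 per well, compound exposure in the absence of CPT (DMSO vehicle).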
IL1B secr inh: blocks inflammasome-driven IL-1 beta release; THP-1 LPS/ATP IL-1B secretion, AlphaLISA, 16 h; hits give low values; activity change, % at 57.5 µM; 4.7% of 360,000 active; in the data active = activity change below about -50%; inconclusive = mostly about -30% to -49%; note: % is set by controls: 0 for no effect and ±100 for the full control effect
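Secreted IL-1B measured by AlphaLISA bead assay after 16 h compound exposure of THP-1 cells; compounds (final up to 57.5 uM) added 1 h before LPS (250 ng/mL) and ATP (1.25 mM) stimulation; lower signal means less secretion.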
DT40 TDP1 CPT: growth inhibition of DT40 Tdp1-/-;hTDP1 cells with camptothecin (screen for TDP1 inhibitors); chicken DT40 Tdp1-/-;hTDP1 cells + 20 nM CPT, ATP luminescence, 48 h; Potency, µM (doses to about 46.2 µM), for inactives: at the highest dose activity change, negative = growth inhibition, hits mostly inhibitors; 12% of 420,000 active; AID 686979; note: potency is the fitted concentration of half-maximal effect; % is set by controls: 0 for no effect and ±100 for the full control effect; nearly all actives have a fitted effect of over 55% in size
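Cell growth measured by CellTiter-Glo luminescence after a minimum 48 h, 37 C compound exposure with 20 nM CPT in Tdp1-knockout DT40 cells stably expressing hTDP1, seeded 400/well; qHTS titration format.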
DRD3 antagonist: blocks the human D3 dopamine receptor | P35462 | D3R cells, DiscoveRx beta-arrestin luminescence, antagonist mode; hits give low values | max response, negative = inhibition, % | 2.5% of 360,000 active; in the data active = max response below about -50%; inconclusive = no clear call, values can overlap the other calls; note: % is set by controls: 0 for no effect and ±100 for the full control effect
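Cells expressing the human receptor were seeded at 1500 cells/well, incubated overnight at 37 degrees C in 5% CO2, then exposed to library compounds with dopamine controls for 90 minutes at 37 degrees C before luminescent detection.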
ClpP mod: qHTS Assay for Activators of ClpP; ATP-dependent Clp protease proteolytic subunit (Bacillus subtilis (strain 168)), P80244; purified B. subtilis ClpP, FRET peptide cleavage, 20 min; Potency, µM (highest dose often 57.5 µM), inactives show at the highest dose activity change, negative = active; 1.9% of 340,000 active; active = well fitted falling curve with a large enough effect; inconclusive = small, poorly fitted or top-dose-only effect; inactive = no such curve, though single readings can be large or run the other way; note: potency is the fitted concentration of half-maximal effect; the source files actives as falling curves though it sought activators and does not explain the sign; nearly all actives have a fitted effect of over 65% in size
Target sequence (P80244 whole entry, looked up): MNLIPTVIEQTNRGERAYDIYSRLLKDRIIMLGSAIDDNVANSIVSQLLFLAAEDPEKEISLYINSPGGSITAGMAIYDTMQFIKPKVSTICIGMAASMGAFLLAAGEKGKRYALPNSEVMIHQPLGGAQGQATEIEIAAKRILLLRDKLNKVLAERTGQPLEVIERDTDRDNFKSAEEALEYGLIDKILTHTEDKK
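Purified B. subtilis ClpP, 10 microg/mL final in Tris/HCl pH8 with KCl, BSA, glycerol and Tween-20, cleaved an Abz/nitrotyrosine-quenched decapeptide. Fluorescence (ex 320, em 430) was read at 0 and 20 min at room temperature. Delta was normalized to 5.8 microM ADEP and DMSO/no-enzyme controls.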
* = called active by the depositor; ? = inconclusive; · = no result shown; ! = repeats disagree; [ ] = remark or other dose. Unless noted, calls come from the whole dose curve; as a rule, active = well fitted inhibition curve with a large enough effect; inconclusive = small, poorly fitted or top-dose-only effect; inactive = flat fitted curve, though single readings scatter.

SMILES	D3 ag	DT40 TDP1 no CPT	IL1B secr inh	DT40 TDP1 CPT	DRD3 antagonist	ClpP mod
CCOC(=O)c1c(N)sc(C(=O)Nc2ccccc2)c1C	-1.6	18.4µM*	-21.1	?	21.1	-6.2%
CCOC(=O)C(=O)N(C)c1c(CC)nc2c(OCc3ccc(Cl)cc3)cccn12	-7.2	?	15.7	?	0.0	-10.3%
CCN(C(=O)CCS(=O)(=O)c1cc(Br)cc2c1N(C(=O)C1CC1)CC2)c1cccc(C)c1	-4.3	-13.1%	·	-4.8%	·	1.6%
C/C=C/c1cccc(-c2nc(C(=O)NC3CCCC3)cc3c2[C@@H](CCO)N(S(=O)C(C)(C)C)C3)c1 (some centres not stated)	-1.1	18.4µM*	-3.6	25.9µM*	0.0	-0.7%
Cn1c(=O)c2cc(NC(=S)NCc3ccccc3F)ccc2n1Cc1cccc(C(F)(F)F)c1	-10.5	?	-0.9	20.6µM*	-16.8	4.3%
Cc1csc(NC(=O)[C@@H](NC(=O)c2ccccc2)C(C)C)n1	1.4	8.2µM*	15.9	?	3.0	0.6%
CCN(CC)C(=O)c1[nH]cnc1C(=O)Nc1ccccc1	1.7	5.7%	9.6	-0.8%	-26.0	-1.0%
CCOC(=O)c1c(C)c(-c2ccccc2)n(CC(=O)NCc2cccc(OC)c2)c1C	-1.6	?	·	?	·	-0.7%
CCCOc1cccc(C(=O)Nc2cccc3cccnc23)c1	9.3	?	·	23.1µM*	·	-8.5%
NS(=O)(=O)c1ccc(Nc2c([N+](=O)[O-])cncc2[N+](=O)[O-])cc1	1.2	?	58.5	?	-26.4	·
CCOc1cc(C(=O)NCC(c2ccc(N(C)C)cc2)N2CCOCC2)cc(OCC)c1OCC (configuration not stated)	-4.1	18.4µM*	·	20.6µM*	·	0.2%
CCOC(=O)C1CCN(C(=O)CCNC(=O)c2ccccc2OC)CC1	-4.5	-19.0%	-1.5	-0.9%	-2.9	-1.3%
CC(=O)c1ccc(OCCCC(=O)Nc2cc(S(=O)(=O)N3CCCCC3)ccc2C)cc1	-2.6	23.1µM*	5.9	?	12.4	·
O=C(Oc1ccccc1)N1CCC2(CC1)CN(c1ccncc1)C2	·	10.3µM*	·	13µM*	·	·
CC(OCCN1CCCC1)(c1ccc(F)cc1)c1ccc(F)cc1	-48.4	?	-59.5*	?	-75.9*	0.3%
CCCc1c(C(=O)N/N=C(\C)c2ccccc2O)nnn1-c1nonc1N	14.8	8.2µM*	0.0	8.2µM*	0.0	-0.2%
CCOC(=O)C1CCN(C(=O)C(C)N(c2ccc(Oc3ccccc3)cc2)S(C)(=O)=O)CC1 (configuration not stated)	1.9	9.2µM*	12.3	11.6µM*	17.2	-1.1%
CC(C)Cc1ccc(CN2CCCC(NC(=O)c3ccoc3)C2)cc1 (configuration not stated)	-16.8	13µM*	-8.1	11.6µM*	-26.8	-0.4%
O=C(CCc1c[nH]c2ccccc12)N1CCN(S(=O)(=O)c2ccc([N+](=O)[O-])cc2)CC1	3.5	?	10.8	?	21.6	0.0%
Cc1nnc(SCc2cc(=O)n3c(C)cccc3n2)s1	-3.3	2.3%	·	-6.3%	·	-3.1%
CCOc1ccc(NCc2cccn2-c2nnc(N3CCC(C(=O)NCCCN4CC(C)CC(C)C4)CC3)s2)cc1 (configuration not stated)	-13.3	?	-82.4*	?	0.0	·
Cc1ccc(SCc2c(C(=O)N/N=C/c3cccs3)nnn2-c2nonc2N)cc1	3.1	?	-23.1	-19.6%	-2.3	0.4%
COCCn1c(=N)c(C(=O)NC2CCCC2)cc2c(=O)n3cc(C)ccc3nc21	1.0	3.3%	·	-0.2%	·	-2.2%
COc1ccc(N2CCN(C(=O)c3cccc(NC(=O)c4nsc5ccccc45)c3)CC2)cc1	17.8	11.6µM*	·	14.6µM*	·	1.1%
CCCCNC(=O)c1nc(C2CCN(S(=O)(=O)c3cccc(C(F)(F)F)c3)CC2)oc1-c1ccccc1	2.5	8.2µM*	13.0	9.2µM*	32.7	?
SMILES	D3 ag	DT40 TDP1 no CPT	IL1B secr inh	DT40 TDP1 CPT	DRD3 antagonist	ClpP mod
N#C/C(=C/c1ccccc1Cl)c1nc(-c2cc3ccccc3oc2=O)cs1	3.5	-0.2%	·	-1.5%	·	-4.3%
COc1ccc(Cl)cc1NC(=O)Cc1coc2c(C)c(C)ccc12	-2.3	?	·	?	·	-5.9%
COc1ccc(NC(=O)CC2C(=O)N(c3ccc(F)cc3)C(=O)N2CCc2sccc2C)cc1 (configuration not stated)	5.6	?	·	?	·	-0.7%
CN(CC(=O)Nc1cccc(F)c1)C(=O)CSc1nc2ccccc2s1	-15.2	-25.7%	-2.0	-11.7%	2.3	1.3%
O=C(Nc1cnn(Cc2ccc(Cl)cc2)c1)c1cccs1	-9.3	8.2µM*	-26.7	11.6µM*	0.8	2.1%
Cn1nccc1C(=O)NCC1CCC2(CCN(Cc3ccc(-c4ccc(Cl)cc4)o3)CC2)O1 (configuration not stated)	·	14.6µM*	·	?	·	·
Cc1cc(C(F)F)n2nc(C(=O)Nc3cc(Cl)ccc3C)nc2n1	1.3	-23.6%	·	-8.7%	·	-3.7%
C[C@@H]1CCCCO[C@@H](CN(C)Cc2ccc3c(c2)OCO3)[C@@H](C)CN([C@H](C)CO)C(=O)c2cc(N(C)C)ccc2O1	0.1	-7.7%	-25.3	-2.7%	-25.1	-3.5%
CCOC(=O)c1c(C)[nH]c(C(=O)OCc2ccc(F)cc2)c1C	7.1	1.7%	-22.3	-8.9%	28.5	0.1%
COCCC(=O)N1CCc2ccc(NC(=O)c3ccc(C(F)(F)F)cc3)cc2C1	0.4	?	0.0	?	-13.4	1.6%
CN1CCN(CC(=O)c2ccccc2F)CC1	8.7	-8.0%	1.2	-3.9%	-18.5	-4.2%
O=C(CNC(=O)c1ccccc1O)N/N=C/c1cc(Br)ccc1OC(=O)/C=C/c1ccco1	-19.8	4.61µM*	76.6	7.31µM*	?	·
O=C(Nc1c(Cl)ccc2nsnc12)c1ccc([N+](=O)[O-])o1	-5.1	?	-97.9*	?	-2.6	-1.2%
S=c1nc(-c2ccccc2)oc2c1CCCC2	1.2	25.9µM*	14.3	?	5.0	0.6%
